High-throughput results: PubChem BioAssay, several laboratories
A selection: hits, their analogues and other compounds. The true share with any hit is near 1.1%.
MazEF act – increases E. coli MazEF RNase cleavage of RNA; P0AE70; FAM/BHQ RNA-DNA oligo cleavage fluorescence, 5 h; activation, % at 20 µM; hit rate 0.32% among 350,000; AID 504720; in the data active = activation above about 50%
Target sequence (P0AE70 whole entry, looked up): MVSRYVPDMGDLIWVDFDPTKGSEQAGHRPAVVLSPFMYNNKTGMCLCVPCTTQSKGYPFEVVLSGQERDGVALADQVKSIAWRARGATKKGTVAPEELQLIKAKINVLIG
BJeLR lethal – kills HRASV12-expressing BJeLR cells | BJeLR (HRASV12) viability, CellTiter-Glo ATP luminescence, 48 h | inhibition, % (concentration not given with the values) | hit rate 0.17% among 300,000; in the data active = inhibition above about 50%
3CLpro inhibitor – SARS-CoV 3CLpro protease inhibition. inhibition, % at 6 µM. recombinant SARS-CoV 3CLpro, quenched FRET peptide cleavage. hit rate 0.14% among 290,000; in the data active = inhibition above about 12%
PfHsp40 yeast – rescue of PfHsp40-mediated yeast toxicity. AID 504582. S. cerevisiae expressing PfHsp40, growth rescue, ATP luminescence. hit rate 0.68% among 340,000. growth rescue, % at 12.5 µM; in the data active = growth rescue above about 28%, passing the limit was not always enough;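 note: yeast W303a lacking pdr1 and pdr3 grown in galactose medium; growth measured after three days at 30 °C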
Y pestis TopoI – blocks Yersinia pestis topoisomerase I activity | Y. pestis Topo-I cleavage product accumulation, plate reader | activity, % at 10 µM | hit rate 0.064% among 360,000 | AID 504884; in the data active = activity above about 50%, passing the limit was not always enough
Mtb BioA inh – BioA (M. tuberculosis) enzyme inhibition. hit rate 0.096% among 360,000. purified M. tuberculosis BioA enzyme, plate reader. inhibition, % at 9.99 µM; in the data active = inhibition above about 40%
Numbers without * were called inactive; . = not tested or not shown.

SMILES | MazEF act | BJeLR lethal | 3CLpro inhibitor | PfHsp40 yeast | Y pestis TopoI | Mtb BioA inh
COc1ccc2nc3cc(Cl)ccc3c(C#N)c2c1 | 142* | 2 | 1 | -1 | 1 | 0
O=c1c(Cl)c(Cl)cnn1Cc1nnc(-c2ccc(Cl)cc2)o1 | -8 | 4 | 2 | 236* | 8 | .
C[C@@H]1CN([C@@H](C)CO)C(=O)c2cc(C#Cc3cccnc3)cnc2O[C@@H]1CN(C)S(C)(=O)=O | . | . | . | . | . | 5
CC1CCN(S(=O)(=O)c2ccc(C(=O)NNC(=O)C3CC3)cc2)CC1 | -19 | 2 | 9 | 124* | 7 | .
CC(=O)Nc1ccc(N2CCCC(C)C2)c([N+](=O)[O-])c1 (stereo not drawn) | -3 | 1 | 0 | 0 | -10 | .
C[C@@H]1CN([C@H](C)CO)S(=O)(=O)c2ccc(-c3cccc(F)c3)cc2O[C@@H]1CN(C)S(=O)(=O)c1ccccc1 | . | . | . | . | . | 1
Fc1ccc2[nH]c3c(N4CCc5ccccc5C4)ncnc3c2c1 | 8 | 7 | 1 | . | -5 | 3
CCCCCCCCSc1n[nH]c(N)n1 | -6 | -4 | 3 | 1 | -10 | .
O=C(Oc1cccc(C(=S)N2CCOCC2)c1)c1ccc([N+](=O)[O-])cc1[N+](=O)[O-] | 1 | -3 | -2 | 44* | 7 | .
C/C(CCC(C)C)=N\NS(=O)(=O)c1ccc(C)c([N+](=O)[O-])c1 | 82* | 2 | -1 | 2 | 8 | -1
CCCCOC(=O)/C=C/c1ccc(OC(=O)OC)c(OC(=O)OC)c1 | -5 | -1 | 6 | 287* | -2 | .
Cc1ccc(S(=O)c2ccc([N+](=O)[O-])c3nonc23)cc1 (stereo not drawn) | 375* | . | . | . | -17 | -4
COc1ccc(Cl)cc1C(Nc1cccnc1)c1ccc2cccnc2c1O (stereo not drawn) | -33 | -1 | 3 | 89* | 12 | .
Cc1ccc(NS(=O)(=O)c2ccc(NC(=O)c3cccs3)cc2)c(C)c1 | 53* | 2 | 6 | 1 | 8 | .
CC(C)NC(=O)N(C)C[C@@H]1Oc2c(NS(C)(=O)=O)cccc2C(=O)N([C@H](C)CO)C[C@@H]1C | . | . | . | . | . | 1
Cc1ccc(S(=O)(=O)N[C@@H]2CC[C@H](CC(=O)NC3CCCCC3)O[C@@H]2CO)cc1 | . | . | . | . | . | -3
CCOc1cc(S(=O)(=O)NC2CCCCCC2)ccc1F | 1 | 9 | 1 | 48* | 16 | 8
COc1ccc(-c2ccc([C@H]3[C@H](C#N)N(C(=O)NC4CCCC4)[C@H]3CO)cc2)cc1 | . | . | . | . | . | -7
CCOC(=O)c1c(-c2ccc(F)cc2)csc1NC(=O)c1c(-c2ccccc2)noc1C | -2 | 6 | 0 | 32* | 8 | 0
CCOC(=O)C1=C(C)NC(C)=C(C(=O)OCC)C1c1cccc([N+](=O)[O-])c1 | 9 | . | . | . | 18 | 1
COC(=O)[C@@H]1[C@@H](C(=O)OC)C2(c3ccccc3-c3ccccc32)N(c2ccc(Cl)cc2)N1C#N | -9 | 33 | 3 | -1 | 8 | -2
CCN(CC)S(=O)(=O)c1ccc(Cl)c(NC(=O)COC(=O)c2ccc([N+](=O)[O-])o2)c1 | -6 | -4 | -5 | 49* | 2 | 0
Cc1ccccc1Nc1ncc(C#N)c(N)n1 | -1 | -3 | 6 | . | 5 | 0
COc1cccc(NC(=O)CCC2CCN(C(=O)c3sccc3C)CC2)c1 | 1 | -12 | 7 | -1 | 16 | 4
N#CC(C(=O)NCCc1ccccc1)c1nc2ccccc2nc1N1CCCCC1 (stereo not drawn) | 150* | -11 | 5 | 0 | -6 | -1
SMILES | MazEF act | BJeLR lethal | 3CLpro inhibitor | PfHsp40 yeast | Y pestis TopoI | Mtb BioA inh
C[C@H](CO)N1C[C@H](C)[C@H](CN(C)C(=O)Cc2ccccn2)Oc2ncc(-c3ccccc3)cc2C1=O | . | . | . | . | . | -1
CCN1C(=O)NC(=O)/C(=C\c2cn(CC(=O)N3CCCCC3)c3ccccc23)C1=O | 117* | 3 | -2 | -1 | -6 | -6
O=C(NC(=S)NNC(=O)[C@H]1C[C@@H]1c1ccccc1)c1cccc(F)c1 | 7 | 5 | 2 | 49* | 2 | 1
COc1ccc(CCNC(=O)c2ccc3c(c2)SC2=NS(=O)(=O)CCN23)cc1 | 9 | 1 | -1 | 0 | -3 | -2
Cc1noc(C)c1S(=O)(=O)N(C)C[C@@H]1OCCCC[C@@H](C)Oc2ccc(NS(C)(=O)=O)cc2C(=O)N([C@@H](C)CO)C[C@@H]1C | . | . | . | . | . | 0
C[C@H](CO)N1C[C@H](C)[C@H](CN(C)C(=O)CCC(F)(F)F)OCCCC[C@H](C)Oc2ccc(NS(=O)(=O)c3cn(C)cn3)cc2C1=O | . | . | . | . | . | -2
Brc1ccccc1/C=N/Nc1ccc2ccccc2n1 | -2 | -2 | 1 | 5 | 2 | .
Clc1cc(Cl)cc(CSc2nnc(-c3sccc3-n3cccc3)o2)c1 | 11 | 0 | -1 | 1 | 9 | 2
CC/C(C)=N/NS(=O)(=O)c1ccc(C)c([N+](=O)[O-])c1 | 122* | 1 | 6 | 0 | 7 | -2
O=C(C[C@H]1CC[C@@H]2[C@H](COC[C@H](O)CN2Cc2ccc(Cl)cc2)O1)NCc1cccc(F)c1 | . | . | . | . | . | 5
COc1cc(OC)c(C(=O)Nc2ccncc2)cc1OC | -3 | -10 | 4 | 19 | -1 | 0
COc1ccc(S(=O)(=O)N(C)C[C@@H]2Oc3ccc(NS(=O)(=O)c4cccs4)cc3CC(=O)N([C@H](C)CO)C[C@@H]2C)cc1 | . | . | . | . | . | -3
COc1cc2[nH]c(=O)n(Cc3ccc(C(=O)NC4CCCC4)cc3)c(=O)c2cc1OC | 88* | 2 | -5 | -2 | 4 | -2
COc1ccc(C(=O)Nc2cccc([N+](=O)[O-])c2)cc1Br | -5 | 0 | -2 | 0 | -4 | 1
Cc1ccccc1NC(=O)COC(=O)c1ccc2c(c1)OCCO2 | 6 | . | . | -2 | 2 | -2
Cc1noc(C)c1NC(=O)N(C)C[C@H]1Oc2ccc(NC(=O)Nc3cccc4ccccc34)cc2CC(=O)N([C@H](C)CO)C[C@@H]1C | . | . | . | . | . | -1
Nc1nc(F)nc2c1ncn2[C@@H]1O[C@H](CO)[C@@H](O)[C@H]1O | 6 | 97* | . | -3 | 4 | -1
COc1cccc(C(=O)Nc2nnc(-c3ccccc3)s2)c1OC | 8 | 10 | -2 | 2 | 28 | -1
CC(Oc1cc2oc(=O)c3c(c2cc1Cl)CCC3)C(=O)NCc1ccccn1 (stereo not drawn) | 6 | 0 | -6 | 0 | 10 | 63*
CCCCCCCCCC[n+]1cccc2c3ccccc3ccc21 | -9 | 60* | -2 | 133* | 20 | .
